# Source: PubChem BioAssay (NCI)
# The panel holds about 83,000 compounds, 20% with a hit somewhere; the sample as a whole holds those more often.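 Percent growth is the endpoint: 0 to 100 indicates growth inhibition (40 means 60% inhibition), 0 means no net growth, and negative values indicate cell death.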 Unmarked numbers belong to inactive results. Calls of active or inactive are those of the source. The calls were made as follows: active = growth percent below 10; inactive = the rest.
# System: HL-60(TB) leukemia
# Test: NCI-60 one-dose screen, 48 h (100 = growth as untreated, 0 = no growth, -100 = all killed)
# Conditions: 10 µM unless noted
row,Compound,growth
1,COC(=O)c1cccc([N+](=O)[O-])c1,121%
2,COc1ccc(-c2cc(-c3cccnc3)nc3sc4c(=O)n(-c5ccc(C)cc5)cnc4c23)cc1OC,107%
3,O=C(c1ccccc1)c1c(/C=C/c2ccccc2)nc2ccccc2c1/C=C/c1ccc(Br)cc1,112%
4,N#Cc1cc(-c2ccnc(Nc3ccc(NC(=O)CCl)cc3)n2)ccc1N1CCCC1,-49.2% (active)
5,O=[N+]([O-])c1cc(Br)c2cccc3c2c1CC3,94.4%
6,O=C1Nc2ccccc2/C1=C/c1cn(C[C@@H](O)Cn2c3ccccc3c(=O)c3ccccc32)c2ccccc12,82%
7,CC(=O)OC1CC2C3CCC4C[C@@H](NC(=O)C=C(C)C)CC[C@]4(C)C3CC[C@]2(C)[C@H]1C(C)N(C)C (stereo partly specified),-49.6% (active)
8,COc1cccc(-c2nc3sccn3c2-c2ccnc(NCCNC(=O)c3ccccc3)n2)c1,94.2%
9,CC1(C)N=C(N)N=C(N)N1c1ccc(CCCCc2ccccc2)c(Cl)c1,-25.5% (active)
10,N#Cc1c(-c2ccccc2)nc(SCc2nnc(-c3ccc(Cl)cc3)o2)[nH]c1=O,92.2%
11,COc1ccc(-n2nc3c(c2-c2ccc(OC)c(OC)c2)-c2oncc2CC3)cc1,88.4%
12,CCCCNC(=O)Oc1ccc(/C(=C(/CC)Cc2ccccc2)c2ccc(OCCCN(C)C)cc2)cc1,78%
13,CC(C)(C)n1nc(C2CC2)c(Br)c1NC(=O)c1ccccc1F,104%
14,Cn1cc(-c2csc(-c3cn(CCCN4CCOCC4)c4ccccc34)n2)c2cccnc21,70.9%
15,O=[N+]([O-])CC(c1ccccc1F)c1c[nH]c2ccccc12 (stereo unspecified),51.1%
16,CCCCCCCCCCCCC1CCC(=O)O1 (stereo unspecified),88.1%
17,CC(C)OC(=O)c1ccc2n1CCCc1cnc(Nc3ccccc3)nc1-2,79.1%
18,CN1CCN(c2ccc3nc(-c4cc(C(C)(C)C)c(O)c(C(C)(C)C)c4)[nH]c3c2)CC1,68.6%
19,CC1(C)OB(O)c2cc(-c3nc4ccc5[nH]ncc5c4c4c3CCCC4)ccc21,90.7%
20,Cc1nc2ccccc2c(/C=C/c2ccc(F)cc2)c1C(N)=O,81.1%
21,CCOc1cc(/C=C/C(=O)C(C(=O)/C=C/c2ccc(OC(=O)CNc3nnc(C)s3)c(OCC)c2)C(=O)CNc2nnc(C)s2)ccc1OC(=O)CNc1nnc(C)s1,-46.4% (active)
22,CCn1c(C)nc2cc(C(N)=O)ccc21,79.7%
23,Nc1c(C(=O)Nc2cccc([N+](=O)[O-])c2)sc2nc3c(cc12)C(O)CCC3 (stereo unspecified),9.71% (active)
24,COC(=O)[C@@]12OC[C@]34[C@H]([C@@H](O)[C@@H]1O)[C@@]1(C)[C@H](O)C(=O)C=C(C)[C@@H]1C[C@H]3OC(=O)C(OC(C)=O)[C@@H]24 (stereo partly specified),-59% (active)
25,C=CCn1c(SCC(=O)Nc2ccc(C(=O)/C=C/c3ccc(Cl)cc3)cc2)nnc1-c1ccc(Br)cc1,76.2%
26,CCCCCC(=O)N(CCCC)CCCC,109%
